Bioassay records (PubChem BioAssay)
FMDV antiviral – antivirals against foot and mouth disease virus | FMDV antiviral cell assay, firefly luciferase signal | Potency, µM (highest dose often 57.5 µM), for inactives: at the top dose activity change, negative = inhibition, usual class: inhibitors | hit rate 0.23% among 120,000; further: nearly all actives have a fitted effect of over 60% in size
FMDV RLuc – shows antiviral activity in FMDV Renilla assay; FMDV replicon cells, Renilla luciferase signal; hit rate 0.32% among 120,000; Potency, µM (highest dose often 57.5 µM), for the others: at the top dose activity change, negative = inhibition, actives largely listed as inhibitors; further: nearly all actives have a fitted effect of over 55% in size
An asterisk follows results filed as active; ? = inconclusive; [ ] = dose if it differs, or a comment. A selection: hits, their analogues and other compounds. The true share with any hit is near 0.45%. The call rests on the fitted dose curve. On the % scale 0 is the no-effect control and ±100 the full control effect; potency means the concentration at half of the fitted maximal effect.

SMILES | FMDV antiviral | FMDV RLuc
CCN1C(=O)c2ccccc2Sc2ccc(NC(=O)Cc3ccc(OC)c(OC)c3)cc21 | -3% | -7%
COC(=O)/C=C/c1ccc(OS(C)(=O)=O)c(OC)c1 | 54% | 19%
Cc1ccc(NC(=O)CN2C(=O)C3(SCC(=O)N3c3cccc(Cl)c3)c3ccccc32)cc1C (configuration not stated) | ? | 13µM*
CC(=O)OC1CCC2(C=O)[C@H]3CCC4(C)C(C5=CC(=O)OC5)CCC4(O)[C@@H]3CCC2(O)C1 (some centres not stated) | 1.4µM* | 2.5µM*
CO/C=C(/C(=O)OC)c1ccccc1Oc1cc(Oc2ccccc2C#N)ncn1 | ? | 18µM*
COc1cc2c(cc1OC)CN(C(=O)c1oc3ccc(F)cc3c1C)CC2 | 13% | 1%
COc1ccc(C(NC(=O)CNc2ccccc2C(N)=O)C2CC2)cc1 (configuration not stated) | 8% | -5%
Cc1oc(-c2ccccc2)nc1CC(=O)Nc1ccc(F)cc1Cl | 19% | 20%
COc1ccc(-c2csc3ncnc(N4CCN(Cc5ccccc5)CC4)c23)cc1 | 15% | -7%
CCOCCCNc1ncnc2onc(C)c12 | -6% | -5%
N#Cc1c(SCCN2CCOCC2)nc(N2CCCCC2)c2c1CCCC2 | -19% | -16%
COc1ccc(-c2cc(C(F)(F)F)nc(S(C)(=O)=O)n2)cc1 | -32% | ?
Cc1cccc(CN2CCCN(c3cccc(C(=O)N4CCN(c5ccccc5)CC4)c3)C2=O)c1 | ? | 10µM*
CCOc1ccc(-c2nc(CSCC(=O)N3CCN(c4cccc(C(F)(F)F)c4)CC3)c(C)o2)cc1 | 28µM* | ?
CCc1ccc(NC(=O)c2sc3nc4c(cc3c2N)CN(C(C)C)CC4)cc1 | 0% | 25µM*
CC(=O)c1cc2c(cc1NC(=O)CSc1nnc(C3CC3)n1C1CC1)OCO2 | 17% | 18%
CC(=O)c1c(C)[nH]c(C(=O)C(C)OC(=O)c2ccc(F)cc2Cl)c1C (configuration not stated) | 20µM* | 8.9µM*
CCOc1ccc(CN2CCN(Cc3ccc4c(c3)c3ccccc3n4CC)CC2)cc1 | 22% | ?
Cc1cc(N2CCN(C(C(=O)O)c3c[nH]c4ccc(Cl)cc34)CC2)nc2ccccc12 (configuration not stated) | -9% | -12%
COc1ccc(Nc2cc(C)nc(Nc3ccc(NC(=O)CC(C)C)cc3)n2)cc1 | ? | 28µM*
O=[N+]([O-])c1cccc(CON=C2CCC3(CC2)OCCO3)c1 | 2µM* | -8%
COc1ccc(-c2nc(SCc3cc(=O)c4cc(C)ccc4[nH]3)n[nH]2)cc1 | -16% | ?
CC1CCCCC1NC(=S)Nc1cccc2cnccc12 (configuration not stated) | 14µM* | ?
COc1cc(C(=O)N2CCC(c3nc4ccccc4s3)CC2)cc(OC)c1OC | ? | -28%
COc1ccc2c(c1)c(C(C(=O)O)N1CCN(Cc3ccncc3)CC1)cn2CCC(=O)O (configuration not stated) | -3% | -11%
SMILES | FMDV antiviral | FMDV RLuc
CCOc1ccc(NC(=O)c2cccc(CN3CCCC3=O)c2)cc1 | 73% | -3%
Cc1ccc(CCNC(=O)C(C)n2nc(C)c3c(C)n(-c4ccc(C)cc4)nc3c2=O)cc1 (configuration not stated) | ? | 13µM*
COc1cccc(CN2CCN(Cc3cc(OC)c(O)c(OC)c3)CC2)c1 | -1% | -8%
CCOCN(C(=O)Cn1c(C)nc2ccccc21)c1c(C)cccc1CC | -5% | -5%
O=C(Nc1nc(C23CC4CC(CC(C4)C2)C3)cs1)c1ccc(=O)[nH]c1 | 10% | -9%
O=C(Nc1nc(-c2ccncc2)cs1)c1ccc(S(=O)(=O)N2CCCCC2)cc1 | 5% | -11%
N#Cc1c(NC(=O)c2ccnn2C(F)F)sc2c1CCC2 | ? | 3.2µM*
CCOc1ccc(C(=O)c2ccc(Cl)cc2)cc1 | 42% | 20%
CCc1ccccc1NC(=O)c1cnc2ccccc2n1 | 152% | 6%
CCc1ccc(OCCn2c(C3CC(=O)N(Cc4ccc(F)cc4)C3)nc3ccccc32)cc1 (configuration not stated) | -2% | ?
Cc1cc(C)cc(NC(=O)C2CCCN2S(=O)(=O)c2ccc3c(c2)CCCC(=O)N3)c1 (configuration not stated) | -29% | ?
Cc1cccc(Cn2c(=O)n(-c3ccccc3C)c(=O)c3c2c2cc(C)ccc2n3C)c1 | -16% | -9%
c1ccc(CNc2nc(Nc3ccccc3)nc3ccccc23)cc1 | ? | 13µM*
c1ccc(Nc2nc(NCc3ccco3)c3ccccc3n2)cc1 | -7% | ?
Cc1nc2cc(NC(=O)c3cccc(Cl)c3)ccc2o1 | 0% | -28%
CCN1CCN(C(C(=O)O)c2c[nH]c3ccc(NC(=O)c4ccccc4)cc23)CC1 (configuration not stated) | 14% | -8%
Cc1nc2cc(NC(=O)c3ccc(C(C)(C)C)cc3)ccc2o1 | 7.9µM* | 4.5µM*
CCCCCS(=O)(=O)c1oc(-c2cccs2)nc1S(=O)(=O)c1ccc(C)cc1 | -10% | -12%
CC[N+](C)(CC)CC(C[N+](C)(CC)CC)OCc1ccccc1 | 0% | 8%
Cc1nc2cc(-c3ccccc3)nn2c(C)c1CCC(=O)Nc1ccc(F)cc1F | ? | -8%
CCCOC(=O)c1ccc(Nc2nc(C(=O)OCC)nc3ccccc23)cc1 | 3% | 11%
COc1cc(CNCC2CCNCC2)ccc1OCc1ccccc1Cl | ? | 35µM*
CC1CCc2nc(/C(C#N)=C\c3ccco3)sc2C1 (configuration not stated) | 63% | 11%
CNC(=O)c1ccc(OCc2coc(-c3cccc(F)c3)n2)cc1 | -22% | -39%
CCCCCCC[N+](CC)(CC)CCCCc1ccc(Cl)cc1 | ? | 7.9µM*
SMILES | FMDV antiviral | FMDV RLuc
COC(=O)C1(NC(=O)COc2cc(Cl)ccc2Cl)CCCCCC1 | ? | 5µM*
O=C(CNC(=O)c1ccc2c(c1)OCO2)Nc1ccc2c(c1)-c1ccccc1C2 | 2% | -13%
Cn1nc(CC(=O)Nc2ccc(Cl)cc2Cl)c2ccccc2c1=O | ? | 3.2µM*
Cc1cc(C)n(-c2nc3c(c(=O)n(CCc4ccccc4)c(=O)n3C)n2CCC(C)C)n1 | ? | 5µM*
CCOc1ccc(CCNC(=O)C2CCCN(c3nc4ccc(OCC)cc4s3)C2)cc1 (configuration not stated) | 48% | 7%
CC(C)C(C)NC(=O)CSc1nc(C2CC2)nc2ccccc12 (configuration not stated) | -22% | -35%
O=C(Nc1ccc(SCc2cccnc2)cc1)c1ccc2c(c1)OCCCO2 | ? | 18µM*
CCc1c(C)nc2nncn2c1NCc1ccc(OC)cc1 | -12% | -28%
Cc1nc2nncn2c(NCc2ccc(F)cc2)c1C | ? | 8.9µM*
COc1ccc2c(c1)cc(C(=O)Nc1cccc(C)c1)n2C | 28% | 2%
CCC1CN(C(=O)N2CCC(C(=O)Nc3cc(C)ccc3C)CC2)c2ccccc2O1 (configuration not stated) | 0% | 19%
N#CC1(NC(=O)CSc2ncc(-c3ccc(F)cc3)o2)CCCCC1 | 42% | 38%
Oc1ccc2c(c1)OCCOCCOc1cc(O)ccc1OCCO2 | 19% | 10%
Nc1nccnc1C(=O)NCc1cccnc1Oc1cccc(F)c1 | 5% | 8%
CCn1nc(C(=O)N2CCCC(c3nc4ccccc4s3)C2)c2ccccc2c1=O (configuration not stated) | -2% | -11%
CC(C)(C)c1ccc(N=Cc2cccs2)cc1 | 4% | 4%
COc1ccc2oc(C(=O)NC3=NCCS3)c(C)c2c1 | 167% | 12%
CCCCc1ccc(NC(=O)COc2cccc3c(=O)n(C)ccc23)cc1 | ? | 8.9µM*
